Screening results deposited in PubChem BioAssay by several laboratories.
In the library only some 27% were active in any assay of this set; here they are far more common.
Cav3 T inh = inhibitors of human Cav3.2 T-type calcium channel. O95180. Cav3.2-expressing cells, Fluo-4 calcium fluorescence FDSS; hits give low values. B-score at 10 µM. 100,000 compounds, 4% hits. AID 449739;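 active means single-dose well whose peak fluorescence ratio is a statistical outlier from its plate by either plate-standardised score or position-corrected B-score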
CYP2C19 act = cytochrome P450 2C19 (human) activation. P33261. activation factor at 5 µM. recombinant CYP2C19, luciferin-H EGE luminescence; hits give high values; 0 = fully inhibited enzyme, 1 = untreated enzyme. 96,000 tested, under 10 active;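 active means activation factor of at least 2 at 5 µM in the primary screen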
Target sequence (P33261 whole entry, looked up): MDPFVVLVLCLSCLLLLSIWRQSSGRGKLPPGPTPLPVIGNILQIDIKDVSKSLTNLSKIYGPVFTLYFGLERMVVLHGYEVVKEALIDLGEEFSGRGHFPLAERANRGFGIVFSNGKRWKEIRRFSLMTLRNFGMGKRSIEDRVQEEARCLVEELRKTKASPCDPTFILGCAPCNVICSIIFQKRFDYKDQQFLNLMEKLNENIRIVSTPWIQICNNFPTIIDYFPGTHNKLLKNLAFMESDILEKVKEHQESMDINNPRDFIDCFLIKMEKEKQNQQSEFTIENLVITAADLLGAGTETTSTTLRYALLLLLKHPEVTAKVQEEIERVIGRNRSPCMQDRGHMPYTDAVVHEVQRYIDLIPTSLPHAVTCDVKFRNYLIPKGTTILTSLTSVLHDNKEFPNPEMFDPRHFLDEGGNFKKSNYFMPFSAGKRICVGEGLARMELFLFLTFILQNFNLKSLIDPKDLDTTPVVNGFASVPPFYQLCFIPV
CYP2C19 inhib = blocks human cytochrome P450 2C19. AID 778. P33261. inhibition, % at 5 µM. 96,000 compounds, 21% hits. CYP2C19 Supersomes, luciferin-H EGE luminescence, 30 min;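 active means CYP2C19 inhibition above a set limit at 5 µM in the primary screen, cut at about 50% in these data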
CYP2C9 act = activators of human CYP2C9. P11712. recombinant CYP2C9, luciferin-H conversion, luminescence; hits give high values; factor 1 = untreated enzyme, 0 = blocked. activation factor at 5 µM. 96,000 compounds, 1.4% hits;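 active means activation factor of 2 or more for CYP2C9 at a 5 µM dose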
CYP2C9 inhib = inhibitors of human CYP2C9 | inhibition, % at 5 µM | P11712 | CYP2C9 Supersomes, luciferin-H conversion, luminescence | 96,000 compounds, 20% hits;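 active means blocking of liver enzyme CYP2C9 beyond about 50% at 5 µM, limit read from the data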
A number is an active result; – = inactive; · = no result given.

SMILES | Cav3 T inh | CYP2C19 act | CYP2C19 inhib | CYP2C9 act | CYP2C9 inhib
CN1CCN(C(=O)N2CCNC2=O)CC1 | – | – | – | – | –
Clc1ccccc1-c1nnc2sc(-c3ccc(Br)o3)nn12 | – | – | 80 | – | –
Cc1nc(-c2ccccc2)sc1C(=O)CSc1ccc(Cl)cc1 | · | – | – | – | 76.9
COC(=O)C1=C(CCc2ccccc2)NC(=O)NC1c1ccc([N+](=O)[O-])cc1 (stereo not given) | – | · | · | · | ·
CCOc1cc(-c2nc(-c3ccccc3)c(-c3cc([N+](=O)[O-])ccc3C)[nH]2)ccc1O | – | – | – | – | 57
O=C(NCc1ccc2c(c1)OCO2)C1CC(c2ccccc2O)=NO1 (stereo not given) | – | – | – | – | –
CCC(C)n1c(SC(C)C#N)nc2ccccc2c1=O (stereo not given) | – | – | – | – | 70.1
Brc1ccc(-c2cnc3n2CCCC3)cc1 | · | – | 50.4 | – | –
COc1ccc([C@H]2/C=C\CN(S(=O)(=O)c3ccc4ccccc4c3)[C@@H](C)C(=O)N2Cc2ccc(F)cc2)cc1 | – | · | · | · | ·
O=C(c1ccsc1)N1CCN(C(=O)c2cccs2)CC1 | – | – | 95 | – | 67
O=C(NCC#CCOCc1ccccc1)c1ccccc1 | – | · | · | · | ·
CC(C)(C)NC(=O)COC(=O)c1nsc(Cl)c1Cl | – | · | · | · | ·
Fc1ccc(C2CC(c3ccco3)=NN2c2ccccc2)cc1 (stereo not given) | – | – | – | – | –
O=C(Nc1cccc2c1CCCC2)c1ccncc1 | – | · | · | · | ·
O=C(Nc1ccccc1)[C@@H]1CC=C[C@@H]2CCN(C3CCCCC3)C(=O)[C@@H]21 | – | · | · | · | ·
O=C(/C=C/c1ccc([N+](=O)[O-])cc1)NCCSc1ccccc1 | -3.8 | – | – | – | –
CCc1ccc(CNc2ccc(N3CCN(C(C)=O)CC3)cc2)cc1 | – | – | 56 | – | –
COc1cc([N+](=O)[O-])ccc1NC(=O)CCCOc1cccc(C)c1C | – | – | – | – | –
Cc1cc(Cl)ccc1OCC(=O)NC1CCCC1 | – | – | 98 | – | 67
Cc1ccc(N(C(C)C(=O)Nc2ccc(S(=O)(=O)N3CCOCC3)cc2)S(C)(=O)=O)cc1 (stereo not given) | – | – | – | – | –
COc1ccc(CNC(=O)Nc2ccc(OC)cc2)cc1 | – | – | 59 | – | –
O=C(Nc1cccc(O)c1)c1ccc(Br)cc1 | – | – | 52 | – | –
CCNc1nc(NCC)nc(C(=O)OCCO)n1 | – | – | – | – | –
COc1ccc(OC)c(S(=O)(=O)NC2CCCCC2)c1 | – | – | – | – | –
CCOc1ccc(NC(=O)CCN2CCN(c3ccccc3OC)CC2)cc1 | – | – | – | – | –
SMILES | Cav3 T inh | CYP2C19 act | CYP2C19 inhib | CYP2C9 act | CYP2C9 inhib
CC(=O)C1=C(O)C(=O)N(c2cccnc2)C1c1ccc(Cl)cc1 (stereo not given) | – | – | – | – | –
COc1ccc([N+](=O)[O-])cc1C1NN=C(c2ccccc2O)S1 (stereo not given) | -3.7 | – | – | – | –
O=C(Nc1cccnc1)C1CC(c2ccc(Cl)c(Cl)c2)=NO1 (stereo not given) | – | – | 94 | – | 56
CCOCCCN1C(=O)C(O)=C(C(C)=O)C1c1cccs1 (stereo not given) | – | · | · | · | ·
CC1CN(S(=O)(=O)c2cccc(C(=O)NCc3ccc4c(c3)OCO4)c2)CC(C)O1 (stereo not given) | – | – | – | – | –
CCOC(=O)c1c(C)c(C(=O)NCc2ccccn2)c(C)n1CC | – | – | – | – | –
COc1cc(CNC2CCC(C)C2)cc(OC)c1 (stereo not given) | – | – | 62 | – | –
Cc1cc(=O)n2[nH]cc(C(=O)O)c2n1 | – | · | · | · | ·
Cc1ccccc1S(=O)(=O)c1c(C)cc(C)n(CC(C)C)c1=O | – | – | 82 | – | 81
Cc1ccc(-c2cc(C(F)F)n3ncc(C(=O)N4CCN5CCCC5C4)c3n2)cc1 (stereo not given) | – | – | – | – | –
COc1cc2c(C#N)c(N3CCN(c4ccccc4OC)CC3)nc(N)c2c(N)n1 | – | – | 100.3 | – | 68.2
CC(C)CC(c1nnnn1CCc1ccccc1)N1CCC(C(N)=O)CC1 (stereo not given) | – | · | · | · | ·
COc1ccc(CN2C(=O)c3ccccc3C(/C=N\OCc3ccc(C)cc3)C2=O)cc1 (stereo not given) | – | – | – | – | 73.3
CC(C)(C)NC(=O)COC(=O)c1cncc(Br)c1 | – | – | – | – | –
CSc1c(-c2ccccc2)nc2ccc(Cl)cc2c1C(=O)O | – | – | – | – | 81
O=C(NCc1ccncc1)c1cnccn1 | · | – | – | – | –
CCCCC(=O)N1C/C=C\[C@H](c2ccc(OC)cc2)N(Cc2ccc(F)cc2)C(=O)[C@@H]1C | – | · | · | · | ·
Clc1c(CSc2nc3ccccc3o2)nc2ccccn12 | · | – | 97.9 | – | –
CCOc1ccccc1NC(=O)COn1nnc2ccc(Cl)cc21 | – | – | 56.4 | – | –
C/C=C/Cn1c(SCCCc2ccccc2)nc2c1c(=O)[nH]c(=O)n2C | – | – | 58.5 | – | 77.3
CC/C(=C\C(=O)c1ccncc1)Nc1ccc(O)cc1 | – | – | 87 | – | –
CC(NC(=O)c1ccc(NS(C)(=O)=O)cc1)c1ccccc1 (stereo not given) | – | – | – | – | –
O=C(Nc1nc2c(s1)CCCC2)c1cccs1 | – | – | – | – | –
CCOc1ccc(CCNC(=O)CN2CCN(Cc3ccccc3F)C2=O)cc1OCC | – | – | – | – | –
Cc1ccc(-c2cc(C(=O)NCc3ccccn3)no2)cc1 | – | – | – | – | –
SMILES | Cav3 T inh | CYP2C19 act | CYP2C19 inhib | CYP2C9 act | CYP2C9 inhib
CCOC(=O)N1CCN(C(=O)CN(c2cccc(C)c2)S(=O)(=O)c2ccccc2)CC1 | – | – | – | – | 71.6
CCCCNC(=O)C1CC(c2c(Cl)cccc2Cl)=NO1 (stereo not given) | – | – | – | 4.8 | –
C=CCN(CC=C)S(=O)(=O)c1ccc(NC(=S)NC(=O)c2ccc(-c3ccccc3)cc2)cc1 | – | – | – | – | 62
O=C(NCCN1CCOCC1)C1CC(=O)N(c2ccc(F)c(Cl)c2)C1 (stereo not given) | – | – | – | – | –
COc1ccc(OC)c(/C=N\NC(=O)CSc2nnc(CCCc3ccc(OC)c(C)c3)o2)c1 | – | – | 64.2 | – | 70.4
O=Nc1c(O)n(Cc2cccc(Cl)c2)c2ccccc12 | -4.4 | – | 55.9 | – | 74.3
Cc1nnc(SCC(=O)Nc2nsc(-c3ccc(C(C)(C)C)cc3)n2)s1 | -7.6 | – | – | – | –
CCOC(=O)C1=C(C)N(CCCC(=O)O)C(=O)NC1c1cccs1 (stereo not given) | – | · | · | · | ·
Cc1[nH]c2ccccc2c1/C=C(\C#N)C(=O)NC(C)c1ccccc1 (stereo not given) | · | – | – | 2.1 | –
CC(=O)Cc1nsc(NC(=O)c2ccc(COc3ccccc3)o2)n1 | – | – | – | – | 57
COc1ccc(Oc2ncc(CN3CCN(c4ccccc4)CC3)s2)cc1 | – | – | 82.3 | – | 92.9
O=C(Nc1cccc2ccccc12)N1CCOCC1 | – | – | – | – | –
